Test results as given in PubChem BioAssay.
Calls of active or inactive are those of the source.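 How the source made its calls, unless noted: active means NADPH fluorescence slope more negative than the mean of all samples by about 3 SD, 99.7% confidence; inactive means the rest.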

Columns and labels:
[1] = inhibitors of TNFa-induced NFkB p65 translocation, primary screen, imaging, HUVEC, MLSMR starter and 10KST1 sets (AID 438;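 active means inhibition above 20% together with a positive visual image hit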;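 further: compound added about 3h40 before a 20 min TNFalpha stimulation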;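 on inhibition: signal is the nuclear over cytoplasmic p65 intensity ratio per well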); details: HUVEC TNFa-induced p65 nuclear translocation; cell count: measured here: nuclei count (cytotoxicity indicator), at 2.08 µM; inhibition: at 2 µM, stronger effect = higher value, 0% TNFa-plus-vehicle, 100% no-TNFa wells
[2] = inhibitors of mutant huntingtin aggregation, primary screen, imaging, exon1htt(103Q)mCFP cells, high-content imaging (AID 483;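 active means visual image review flags a hit and inhibition of aggregation exceeds 20%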;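 further: compound exposure lasted 3 days before fixation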;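 on nuclei count: percent of the per-plate median nuclei count of sample wells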); details: exon1htt(103Q)mCFP cell line, aggregate imaging, at 2 µM; inhibition of aggregation: stronger effect = higher value; nuclei count: measured here: cell count, toxicity
[3] = inhibitors of E-selectin induction by TNFa, primary screen, imaging, HUVEC, immunofluorescence, MLSMR starter and 10KST1 sets (AID 487;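 active means visually confirmed hit in the image check and inhibition above 20%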;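 on inhibition: signal is fraction of cell area covered by stained E-selectin grains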;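 on nuclei count: 100% = median nuclei count of all wells on the same plate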); details: HUVEC TNFalpha-induced E-selectin immunofluorescence imaging, at 2 µM; inhibition: stronger effect = higher value; nuclei count: measured here: cell number, toxicity
[4] = target: Voltage-gated potassium channel subunit beta-2 (Rattus norvegicus) (UniProt P62483); test: KvBeta enzyme negative modulators, primary screen, biochemical, NADPH fluorescence (AID 622;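 active means fluorescence slope higher than the sample average by over 3 SD, cut at about -0.22 in these data, passing the limit was not always enough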;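 further: slope of raw intensity against log time taken from 70 to 1610 s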); details: recombinant KvBeta, 4-cyanobenzaldehyde reduction, at 10 µM, stronger effect = higher value
[5] = target: Voltage-gated potassium channel subunit beta-2 (Rattus norvegicus) (UniProt P62483); test: KvBeta positive modulators, primary screen, biochemical, NADPH fluorescence (AID 623); details: Recombinant KvBeta, NADPH fluorescence decrease slope, 10 min; at 10 µM; stronger effect = lower value;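 further: fluorescence intensity change per second fitted from 20 to 320 s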
[6] = target: Alpha-2C adrenergic receptor (Homo sapiens) (UniProt P18825); test: modulators of alpha2C/GIRK thallium flux, primary screen, cell-based, HEK293 alpha2C/GIRK1/2 (AID 624;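 active means fluorescence slope after compound addition differing from the mean of all screened samples at 99.7% confidence, in either direction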;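 further: slope of fluorescence ratio to pre-addition baseline per second over 15 to 24 s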); details: thallium flux BTC fluorescence, at 10 µM, actives lie on both sides
[7] = inhibitors of Sendai virus-induced IRF3 signaling, primary screen, TLR/RLR signaling modifier project, cell-based, Sendai virus stimulus, luciferase, 10K MLSCN set (AID 602276;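 active means inhibition at or above 50% at 10 µM; inactive means inhibition below 50%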;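 further: firefly luciferase from ISG56 promoter only with Renilla not read in this screen; 0% = Sendai virus plus DMSO and 100% = medium plus DMSO without virus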); details: HEK293 RL24 IRF3 luciferase reporter, at 10 µM, stronger effect = higher value
[8] = inhibitors of poly I:C-induced TLR3 signaling, primary screen, cell-based, poly I:C stimulus, luciferase, 10K MLSCN set (AID 602277;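 active means inhibition of the reporter signal at or above 50%; inactive means inhibition below 50%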); details: HEK293-TLR3 RL24 IRF3 luciferase reporter, at 10 µM, stronger effect = higher value

Voltage-gated potassium channel subunit beta-2 (Rattus norvegicus), sequence (P62483 whole entry, looked up): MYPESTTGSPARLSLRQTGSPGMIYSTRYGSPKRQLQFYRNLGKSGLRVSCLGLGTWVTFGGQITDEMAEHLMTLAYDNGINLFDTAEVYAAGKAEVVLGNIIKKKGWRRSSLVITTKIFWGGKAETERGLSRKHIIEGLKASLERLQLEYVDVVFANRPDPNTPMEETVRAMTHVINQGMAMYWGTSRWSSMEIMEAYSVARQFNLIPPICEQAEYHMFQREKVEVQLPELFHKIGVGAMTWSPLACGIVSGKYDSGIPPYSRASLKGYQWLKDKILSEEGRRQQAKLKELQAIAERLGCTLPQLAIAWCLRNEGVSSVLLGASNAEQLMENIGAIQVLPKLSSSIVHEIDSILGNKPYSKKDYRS
Alpha-2C adrenergic receptor (Homo sapiens), sequence (P18825 whole entry, looked up): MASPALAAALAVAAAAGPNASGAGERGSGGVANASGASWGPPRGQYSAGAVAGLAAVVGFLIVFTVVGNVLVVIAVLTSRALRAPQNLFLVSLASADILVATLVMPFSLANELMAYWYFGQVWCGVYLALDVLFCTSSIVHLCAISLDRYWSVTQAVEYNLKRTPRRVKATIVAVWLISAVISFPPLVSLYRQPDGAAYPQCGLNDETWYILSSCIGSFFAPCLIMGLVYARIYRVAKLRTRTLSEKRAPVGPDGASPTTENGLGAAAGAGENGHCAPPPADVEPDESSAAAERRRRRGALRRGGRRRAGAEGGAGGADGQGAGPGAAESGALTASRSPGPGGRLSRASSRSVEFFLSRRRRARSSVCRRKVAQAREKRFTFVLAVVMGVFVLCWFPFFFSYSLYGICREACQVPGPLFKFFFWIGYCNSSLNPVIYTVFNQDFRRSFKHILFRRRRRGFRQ

| SMILES | cell count [1] | inhibition [1] | inhibition of aggregation [2] | nuclei count [2] [%] | inhibition [3] | nuclei count [3] [%] | fluorescence slope [4] | NADPH fluorescence slope [5] | slope [6] | inhibition [7] | inhibition [8] |
| --- | --- | --- | --- | --- | --- | --- | --- | --- | --- | --- | --- |
| CN(C(=O)c1ccc2c(=O)n3c(nc2c1)CCCCC3)c1ccccc1 | 588 | -10.7% (inactive) | 23.6% (inactive) | 93.9 | 63.2% (active) | 76.9 | -0.457 (inactive) | -0.000341 (inactive) | 0.00528 (inactive) | 11.2% (inactive) | 8.93% (inactive) |
| O=P1(O)C=C(c2ccccc2)NC(c2ccccc2)=C1 | 405 | 3.4% (inactive) | -6.9% (inactive) | 92.3 | -48% (inactive) | 117 | -0.35 (inactive) | -5e-07 (inactive) | 0.00466 (inactive) | 10.1% (inactive) | 7.48% (inactive) |
| c1ccc(-n2ncc3c(NC4CCCCCC4)ncnc32)cc1 | 691 | -0.3% (inactive) | 3.1% (inactive) | 115 | -56.3% (inactive) | 122 | -0.547 (inactive) | -1.1e-06 (inactive) | 0.007 (inactive) | -49.7% (inactive) | -136% (inactive) |
| O=c1[nH]c2sc3c(c2c2nncn12)CCCC3 | 420 | 11.2% (inactive) | 13.5% (inactive) | 108 | -112% (inactive) | 111 | -0.499 (inactive) | -0.000261 (inactive) | 0.00486 (inactive) | 7.28% (inactive) | -10% (inactive) |
| Cc1ccc(NC(=O)C2CCCN(S(=O)(=O)c3cnc[nH]3)C2)c(Br)c1 (centres undefined) | 601 | 10.1% (inactive) | -33.6% (inactive) | 82.3 | 12.8% (inactive) | 108 | -0.543 (inactive) | -6.4e-05 (inactive) | 0.00566 (inactive) | 3.4% (inactive) | -7.13% (inactive) |
| CC(=O)c1cccc(NC(=O)CCOc2ccccc2)c1 | 580 | 7.4% (inactive) | 6% (inactive) | 101 | 1.3% (inactive) | 119 | -0.428 (inactive) | 4.3e-05 (inactive) | 0.00322 (inactive) | -37.6% (inactive) | -83.6% (inactive) |
| CCOC(=O)N1CCC(n2c(=S)[nH]c3cc(OC)c(OC)cc3c2=O)CC1 | 471 | 4.8% (inactive) | -23.4% (inactive) | 108 | -6.8% (inactive) | 105 | -0.631 (inactive) | 4.7e-05 (inactive) | 0.00633 (inactive) | 14.4% (inactive) | 23.2% (inactive) |
| CC1CN=C(N(C(=O)Nc2ccccc2)c2ccc(S(=O)(=O)N3CCOCC3)cc2)S1 (centres undefined) | 476 | -4.8% (inactive) | 11.9% (inactive) | 95.4 | -38.9% (inactive) | 112 | -0.356 (inactive) | -5.2e-05 (inactive) | 0.00838 (inactive) | 3.57% (inactive) | 6.41% (inactive) |
| COc1cc2c(cc1OC)CN(CC(=O)Nc1cccc(C)c1)CC2 | 384 | 3.5% (inactive) | -6.2% (inactive) | 98.6 | -74.2% (inactive) | 102 | -0.495 (inactive) | -1.8e-05 (inactive) | 0.00456 (inactive) | 7.7% (inactive) | 9.94% (inactive) |
| CCOC(=O)C(NC(C)=O)(Nc1ccc(S(=O)(=O)Nc2nccs2)cc1)C(F)(F)F (centres undefined) | 523 | -1% (inactive) | 27% (inactive) | 93.8 | 4.2% (inactive) | 95.9 | -0.645 (inactive) | 1.5e-06 (inactive) | 0.00657 (inactive) | 14.8% (inactive) | 30.2% (inactive) |
| O=C(CSc1nccn1Cc1ccccc1)Nc1nccs1 | 388 | -0.7% (inactive) | 10.4% (inactive) | 83.7 | -16.7% (inactive) | 118 | -0.512 (inactive) | -2.7e-05 (inactive) | 0.00698 (inactive) | -30.1% (inactive) | -82.1% (inactive) |
| O=C(NCc1ccco1)C(c1ccco1)N(C(=O)Cn1nnc2ccccc21)c1ccc2c(c1)CCC2 (centres undefined) | 329 | -8% (inactive) | -0.5% (inactive) | 103 | 23.8% (inactive) | 104 | -0.519 (inactive) | -6.5e-06 (inactive) | 0.00472 (inactive) | 14.9% (inactive) | 21.8% (inactive) |
| CCOC(=O)c1oc2ccccc2c1NC(=O)COC | 602 | -1.8% (inactive) | 15.5% (inactive) | 92.3 | 66.5% (inactive) | 59.1 | -0.486 (inactive) | -1.7e-05 (inactive) | 0.00552 (inactive) | -14.3% (inactive) | 4.92% (inactive) |
| CCCC(=O)Nc1c2c(nn1-c1ccc(OC)cc1)CS(=O)C2 (centres undefined) | 472 | 4.2% (inactive) | -25.4% (inactive) | 117 | -70.5% (inactive) | 100 | -0.476 (inactive) | -3.3e-05 (inactive) | 0.00523 (inactive) | 10.8% (inactive) | 22.2% (inactive) |
